The values below come from PubChem BioAssay.

Active and inactive are the calls of the source.

A short description of assay [1]: small molecules captured by biotinylated probe aFSTL3 – biochemical, small-molecule microarray, fluorescence 635/667, stem cell growth factor project, primary screen (AID 1064).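 Note: measures binding of the biotinylated anti-FSTL3 antibody to printed compounds.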 The conditions noted are these: higher = more signal.
Assay [2] is described as follows: binders from COS7 lysate, DM2A8 probe, primary screen, torsin A project, cell lysate, small-molecule microarray, fluorescence 635/667 (AID 1065). The following applies: higher = more signal, COS7 lysate expressing mutant human TOR1A.
Assay [3] is described as follows: small molecules captured by biotinylated probe aFGF2 – biochemical, small-molecule microarray, fluorescence 635/667, stem cell growth factor project, primary screen (AID 1067).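 Note: measures binding of biotinylated aFGF2 protein to printed compounds on slides; z-score merges feature fluorescence and signal-to-noise across triplicate slides.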 The following applies: higher = more signal.
Assay [4] is described as follows: small molecules captured by biotinylated probe aFGF10 – biochemical, small-molecule microarray, fluorescence 635/667, stem cell growth factor project, primary screen (AID 1071).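 Note: score merges 667 nm spot intensity and signal to noise from triplicate slides.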 The conditions noted are these: higher = more signal.
Assay [5] has as its target Neurogenic locus notch homolog protein 2 (Homo sapiens) (UniProt Q04721). Nature of the assay: small molecules binding Notch2 protein – biochemical, small-molecule microarray, 635 nm fluorescence, stem cell growth factors, primary screen (AID 1073). The conditions noted are these: higher = more signal.
The target of assay [6] is Pro-neuregulin-1, membrane-bound isoform (Homo sapiens) (UniProt Q02297). Nature of the assay: small molecules binding neuregulin-1 protein – biochemical, small-molecule microarray, fluorescence 635/667, psychiatric disease protein project, primary screen (AID 1075).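 Note: score combines 667 nm spot fluorescence with signal to noise.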 The following applies: NRG1 binding, 635 nm fluorescence, higher = more signal.
Chain of Pro-neuregulin-1, membrane-bound isoform (Homo sapiens) (Q02297 whole entry, looked up, the tested form may be a part, canonical isoform): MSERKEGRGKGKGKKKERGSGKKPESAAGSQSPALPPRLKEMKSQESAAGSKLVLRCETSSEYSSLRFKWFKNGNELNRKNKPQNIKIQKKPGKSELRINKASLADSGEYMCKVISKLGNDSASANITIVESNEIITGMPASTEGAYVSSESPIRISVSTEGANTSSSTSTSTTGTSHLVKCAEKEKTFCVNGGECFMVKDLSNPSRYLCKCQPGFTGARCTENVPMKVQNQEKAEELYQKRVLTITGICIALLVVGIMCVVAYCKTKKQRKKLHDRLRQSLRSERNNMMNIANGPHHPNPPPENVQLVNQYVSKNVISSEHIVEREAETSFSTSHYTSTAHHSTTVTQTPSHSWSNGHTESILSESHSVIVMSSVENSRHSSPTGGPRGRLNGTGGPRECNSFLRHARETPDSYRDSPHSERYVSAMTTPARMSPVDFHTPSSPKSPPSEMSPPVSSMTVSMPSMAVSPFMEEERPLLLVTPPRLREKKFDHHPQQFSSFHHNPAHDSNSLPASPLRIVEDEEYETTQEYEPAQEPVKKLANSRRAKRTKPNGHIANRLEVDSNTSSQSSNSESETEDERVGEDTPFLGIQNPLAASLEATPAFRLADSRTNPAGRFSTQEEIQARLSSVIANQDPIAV
For assay [7], the system named is Neuregulin-1 EGF-like domain. The assay is described as follows: small molecules binding NRG1 EGF domain – biochemical, small-molecule microarray, 635 nm fluorescence, primary screen (AID 1081).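 Note: binding of the protein to compounds printed on small-molecule microarray slides.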 The following applies: higher = more signal.
A short description of assay [8]: FRG1 expression reporter modulators in myotubes – cell-based, C2C12 myotubes, firefly/Renilla luciferase, luminescence, FRG1 inhibition for FSHD, primary screen (AID 1084). The following applies: FRG1 promoter luciferase, higher = more signal, called active from +8 up or from −8 down.
Assay [9] can be described thus: small molecules captured by biotinylated probe aFST – biochemical, small-molecule microarray, fluorescence 635/667, stem cell growth factor project, primary screen (AID 1086).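 Note: score merges 667 nm fluorescence with signal-to-noise of each printed compound spot.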 The conditions noted are these: higher = more signal.
The nature of assay [10]: binders of probe aHhip on microarray, primary screen, stem cell growth factor project, biochemical, small-molecule microarray, fluorescence 635/667 (AID 1087).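 Note: score merges spot fluorescence at 667nm with spot signal to noise ratio.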 The following applies: higher = more signal.
Assay [11] relates to PRMT1 (protein arginine N-methyltransferase 1). Nature of the assay: small molecules binding arginine methyltransferase PRMT1 – biochemical, small-molecule microarray, 635 nm fluorescence, primary screen (AID 1088).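 Note: binding of Prmt1 protein to compounds spotted on small-molecule microarray slides.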 The following applies: higher = more signal.
Assay [12] can be described thus: growth effects on S. cerevisiae YJM789 – YJM789 clinical isolate, OD600, 24 h, basal, primary screen (AID 1089).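 Note: growth of clinical yeast isolate S. cerevisiae YJM 789 seeded 1000 cells per well; test concentration not given here.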 The following applies: higher = more signal, called active from +8 up or from −8 down.
A short description of assay [13]: S. pombe growth modifiers, basal conditions – strain 972, OD600, 24 h, no modulator, primary screen (AID 1090).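 Note: basal condition with compound alone and no growth modifier present; test concentration not given here.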 The following applies: S. pombe 972 growth, higher = more signal, called active from +8 up or from −8 down.
The nature of assay [14]: budding yeast growth modifiers under rapamycin – strain BY4716, OD600, 96 h, primary screen (AID 1091). Note: test concentration not given here. The conditions noted are these: S. cerevisiae BY4716 + rapamycin, higher = more signal, called active from +8 up or from −8 down.
Assay [15] concerns the target Torsin-1A-interacting protein 2 (Homo sapiens) (UniProt Q8NFQ8). The assay is described as follows: small molecules binding lysate-expressed LULL1 – cell lysate, human LULL1 lysate, 635/667 nm fluorescence, primary screen (AID 1092).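 Note: score merges per-feature 667 nm fluorescence with signal-to-noise.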 The following applies: small-molecule microarray, hLULL1 lysate binding, 635 nm fluorescence; higher = more signal.
The nature of assay [16]: optical density change of DRC41 E. coli – strain DRC41, OD650, 24 h, E. coli filamentation project, primary screen (AID 1093).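 Note: MC1000 strain lacking acrAB efflux and sulA so SOS filamentation is blocked; test concentration not given here.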 The conditions noted are these: E. coli DRC41 growth, higher = more signal, called active from +8 up or from −8 down.
Assay [17] is described as follows: probe aLefty2 binding to arrayed compounds – biochemical, biotinylated probe, 635/667 nm fluorescence, primary screen (AID 1094).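 Note: score merges spot fluorescence near 667 nm with spot signal-to-noise ratio.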 The following applies: small-molecule microarray, higher = more signal.
Assay [18] relates to Noggin (protein binding on small-molecule microarray). Nature of the assay: small molecules binding Noggin protein – biochemical, 635/667 nm fluorescence, primary screen (AID 1095).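 Note: score merges 667 nm feature fluorescence with signal to noise over triplicate slides.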 The conditions noted are these: 635 nm fluorescence, higher = more signal.
The target of assay [19] is Neurogenic locus notch homolog protein 3 (Homo sapiens) (UniProt Q9UM47). Nature of the assay: small molecules binding NOTCH3 protein – biochemical, 635/667 nm fluorescence, primary screen (AID 1096). The conditions noted are these: small-molecule microarray, 635 nm fluorescence, higher = more signal.
Assay [20] can be described thus: probe aEGFR binding to arrayed compounds – biochemical, biotinylated probe, 635/667 nm fluorescence, primary screen (AID 1097).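 Note: probe is a biotinylated anti-EGFR antibody binding compounds printed on slides; score combines fluorescence near 667 nm and signal to noise of each spot.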 The following applies: small-molecule microarray, higher = more signal.

Chain of Torsin-1A-interacting protein 2 (Homo sapiens) (Q8NFQ8 whole entry, looked up): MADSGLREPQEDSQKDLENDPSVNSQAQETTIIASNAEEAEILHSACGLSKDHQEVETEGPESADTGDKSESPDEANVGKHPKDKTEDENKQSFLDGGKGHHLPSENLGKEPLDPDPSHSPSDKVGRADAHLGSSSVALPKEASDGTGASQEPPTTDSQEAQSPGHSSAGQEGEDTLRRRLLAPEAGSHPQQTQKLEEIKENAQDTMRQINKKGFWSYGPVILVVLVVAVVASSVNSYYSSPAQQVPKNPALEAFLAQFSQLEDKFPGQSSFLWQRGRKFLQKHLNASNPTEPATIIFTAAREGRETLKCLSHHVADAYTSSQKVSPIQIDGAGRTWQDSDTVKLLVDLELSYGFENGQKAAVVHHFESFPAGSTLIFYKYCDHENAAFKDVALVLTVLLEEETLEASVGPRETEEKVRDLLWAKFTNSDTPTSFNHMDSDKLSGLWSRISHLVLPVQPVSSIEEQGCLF
Chain of Neurogenic locus notch homolog protein 2 (Homo sapiens) (Q04721 whole entry, looked up, canonical isoform): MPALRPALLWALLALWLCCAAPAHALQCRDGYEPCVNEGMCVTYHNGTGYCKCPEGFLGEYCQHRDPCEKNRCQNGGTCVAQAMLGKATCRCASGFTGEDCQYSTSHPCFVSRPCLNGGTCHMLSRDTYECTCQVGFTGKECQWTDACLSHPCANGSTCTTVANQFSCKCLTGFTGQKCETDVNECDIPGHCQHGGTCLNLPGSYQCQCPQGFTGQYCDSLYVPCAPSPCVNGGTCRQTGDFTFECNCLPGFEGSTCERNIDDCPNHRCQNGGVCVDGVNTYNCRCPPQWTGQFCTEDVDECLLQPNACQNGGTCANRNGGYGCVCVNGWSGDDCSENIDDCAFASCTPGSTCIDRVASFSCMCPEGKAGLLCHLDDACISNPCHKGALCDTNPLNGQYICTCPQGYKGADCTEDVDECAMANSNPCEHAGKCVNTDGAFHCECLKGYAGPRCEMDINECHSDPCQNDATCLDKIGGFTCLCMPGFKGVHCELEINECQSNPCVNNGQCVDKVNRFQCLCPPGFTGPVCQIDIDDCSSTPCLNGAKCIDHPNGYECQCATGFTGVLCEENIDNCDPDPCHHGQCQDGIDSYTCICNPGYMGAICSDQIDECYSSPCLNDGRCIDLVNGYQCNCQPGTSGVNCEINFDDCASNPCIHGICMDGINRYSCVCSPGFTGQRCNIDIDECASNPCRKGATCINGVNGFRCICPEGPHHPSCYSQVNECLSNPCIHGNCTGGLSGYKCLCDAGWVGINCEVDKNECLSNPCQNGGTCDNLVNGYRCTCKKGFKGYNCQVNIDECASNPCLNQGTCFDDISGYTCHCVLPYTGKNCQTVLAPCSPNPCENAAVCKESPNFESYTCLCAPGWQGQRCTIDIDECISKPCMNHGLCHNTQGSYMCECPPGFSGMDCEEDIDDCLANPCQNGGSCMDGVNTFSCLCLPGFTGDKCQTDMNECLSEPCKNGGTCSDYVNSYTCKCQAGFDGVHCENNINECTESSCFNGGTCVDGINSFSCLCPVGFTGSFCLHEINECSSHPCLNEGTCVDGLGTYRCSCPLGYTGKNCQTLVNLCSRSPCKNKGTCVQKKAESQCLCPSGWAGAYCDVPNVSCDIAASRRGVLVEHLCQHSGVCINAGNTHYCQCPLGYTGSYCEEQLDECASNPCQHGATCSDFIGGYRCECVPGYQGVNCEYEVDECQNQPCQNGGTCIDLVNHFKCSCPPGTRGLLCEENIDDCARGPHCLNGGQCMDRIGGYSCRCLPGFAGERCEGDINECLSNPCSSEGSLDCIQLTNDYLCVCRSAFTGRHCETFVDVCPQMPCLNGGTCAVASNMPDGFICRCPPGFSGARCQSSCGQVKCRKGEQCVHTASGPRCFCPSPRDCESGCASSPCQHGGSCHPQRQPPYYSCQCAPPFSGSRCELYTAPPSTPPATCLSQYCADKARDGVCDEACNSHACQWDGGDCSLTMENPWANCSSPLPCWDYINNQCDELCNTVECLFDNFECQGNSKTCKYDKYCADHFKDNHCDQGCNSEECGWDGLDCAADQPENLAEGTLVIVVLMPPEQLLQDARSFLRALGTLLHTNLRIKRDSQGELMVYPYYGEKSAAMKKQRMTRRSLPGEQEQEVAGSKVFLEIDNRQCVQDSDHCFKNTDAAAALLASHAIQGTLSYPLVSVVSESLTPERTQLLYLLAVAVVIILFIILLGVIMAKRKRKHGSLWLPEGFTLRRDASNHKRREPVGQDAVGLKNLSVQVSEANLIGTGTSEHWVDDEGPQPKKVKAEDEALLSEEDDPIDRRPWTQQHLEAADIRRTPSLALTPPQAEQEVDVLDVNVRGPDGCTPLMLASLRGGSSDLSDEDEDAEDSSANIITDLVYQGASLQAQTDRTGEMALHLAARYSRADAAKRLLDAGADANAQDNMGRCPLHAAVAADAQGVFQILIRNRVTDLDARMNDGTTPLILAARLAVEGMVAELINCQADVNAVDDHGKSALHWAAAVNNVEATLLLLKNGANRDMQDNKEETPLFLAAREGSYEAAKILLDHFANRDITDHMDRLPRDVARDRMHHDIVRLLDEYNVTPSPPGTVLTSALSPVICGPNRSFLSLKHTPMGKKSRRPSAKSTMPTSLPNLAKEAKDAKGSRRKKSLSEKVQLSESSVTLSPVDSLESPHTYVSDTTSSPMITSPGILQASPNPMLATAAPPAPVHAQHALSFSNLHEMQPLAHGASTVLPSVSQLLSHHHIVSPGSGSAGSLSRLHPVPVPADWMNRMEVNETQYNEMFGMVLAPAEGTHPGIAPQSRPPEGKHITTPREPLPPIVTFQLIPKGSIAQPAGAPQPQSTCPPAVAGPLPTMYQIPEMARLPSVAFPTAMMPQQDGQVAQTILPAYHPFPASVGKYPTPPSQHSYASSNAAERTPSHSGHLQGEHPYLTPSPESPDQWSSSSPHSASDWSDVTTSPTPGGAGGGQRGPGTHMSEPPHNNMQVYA

In the case of `C=CCC(OC(C)=O)[C@@H]1[C@@H](N(Cc2cccc3ccccc23)C(=O)c2ccc(-c3ccccc3)cc2)c2cc(OCCCO)ccc2N1C(=O)c1ccc(-c2ccccc2)cc1` (stereo not given in full), the composite z-score in assay [1] is -0.0061; in assay [2], 0.356; in [3], -0.06; in [4], 0.0099; in assay [5] it was 0.369; in assay [6], 0.0975. Besides, the composite z-score is -0.453 in assay [7]; 0.392 in assay [9]; 0.0274 in assay [10]; -0.0425 in assay [11]; 0.549 in assay [15]; -0.0179 in assay [17]. For the same molecule, the composite z-score in assay [18] was -0.63; in [19], -0.234; in assay [20] it was -0.106. Moreover, the z-score in [8] is -0.774 (inactive); in assay [12], -1.05 (inactive); in assay [13], -0.0057 (inactive); in assay [14], -0.415 (inactive); in assay [16], -1.02 (inactive).
On to `C=C(COC)/C(=C/C[C@@H](OC(=O)c1ccncc1)c1ccccc1OCCO)c1cc(C(=O)OC)ccc1OC`, for which the composite z-score is 0.232 in assay [1]; -0.72 in [2]; -0.0718 in [3]; 0.263 in [4]; -0.381 in assay [5]; -0.33 in assay [6]. Besides, the composite z-score in assay [7] was 0.851; in assay [9], -0.3; in [10], -0.0645; in assay [11] it was 0.768; in [15], 0.703; in assay [17] it was -0.106. Also, the composite z-score in assay [18] was -0.341; in assay [19], -0.0686; in assay [20], -0.178. In addition, the z-score is -1.87 (inactive) in assay [8]; -0.833 (inactive) in assay [12]; -0.778 (inactive) in assay [13]; 0.351 (inactive) in assay [14]; 0.0184 (inactive) in assay [16].
As to `CN1C(=O)[C@@H]2[C@@H](CC(COc3ccccc3)=C([C@H](O)CCc3ccccc3)[C@@H]2CO)C1=O`, the composite z-score in [1] is -0.138; in assay [2], 0.342; in [3], -0.103; in [4], -0.195; in assay [5], -0.492; in assay [6], -0.207. In addition, the composite z-score in [7] was -0.0233; in assay [9], -0.167; in assay [10], -0.236; in [11], -0.268; in [15] it was -0.551; in assay [17] it was -0.0971. Moreover, the composite z-score in [18] is -0.358; in assay [19], -0.932; in assay [20], -0.0947. For the same molecule, the z-score in [8] is -2.39 (inactive); in [12], 0.0937 (inactive); in assay [13], -1.87 (inactive); in [14], -0.537 (inactive); in [16], 2.41 (inactive).
With `CCCCC(=O)N(CCN1CCOCC1)[C@@H]1CC(C(=O)NCCO)=C[C@H](Oc2c(I)cc(CO)cc2OC)[C@H]1O`, the composite z-score in assay [1] is -0.725; in [2], 0.151; in assay [3] it was -0.146; in assay [4] it was 0.511; in assay [5], 0.555; in assay [6], 0.171. Moreover, the composite z-score in assay [7] was 0.384; in assay [9], 0.0126; in assay [10] it was -0.549; in assay [11] it was 0.729; in assay [15], 0.322; in assay [17], -0.301. The composite z-score is 0.26 in assay [18], 0.232 in [19] and -0.152 in [20]. Moreover, the z-score in [8] was 0.912 (inactive); in assay [12], 0.0164 (inactive); in assay [13], -0.393 (inactive); in assay [14], 0.0883 (inactive); in assay [16], 1.3 (inactive).
`COCCOC(=O)N1C(=O)[C@@]2(c3cc(C#CCNC(N)=O)ccc31)[C@H](c1ccc(OCCO)cc1)N1[C@H](c3ccccc3)[C@H](c3ccccc3)OC(=O)[C@H]1[C@@H]2C(N)=O`: the composite z-score in [1] came out at 0.423; in assay [2], 0.278; in assay [3] it was 0.0541; in [4], 0.913; in assay [5] it was 1.49; in [6] it was 0.897. For the same molecule, the composite z-score in assay [7] was found to be 0.809; in assay [9] it was 0.715; in [10], 0.351; in [11] it was 0.981; in [15], 1.92; in [17], 0.221. The composite z-score in [18] was determined as 0.228; in [19] it was 0.542; in [20], 0.387. In addition, the z-score in [8] was 0.47 (inactive); in [12] it was 2.18 (inactive); in assay [13], 1.16 (inactive); in assay [14], 2.29 (inactive); in assay [16] it was 1.11 (inactive).
